Source: PubChem BioAssay (NCATS)
Inconclusive results are not listed. Unless noted, calls follow the shape of the dose curve; as a rule, active = well fitted curve in either direction with a large enough effect (not every such curve was filed as active); inconclusive = small, poorly fitted or top-dose-only effect, or another doubt; inactive = flat fitted curve, though single readings scatter.

Columns and labels:
[1] = AP1 Signaling Pathway (AID 357); details: ME-180 AP-1-bla reporter, EGF-induced, beta-lactamase ratio, 5 h; at 17.2 µM (top of the series) unless noted;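 also: ME-180 reporter cells stimulated with EGF at its EC50 level; % is scaled to controls: 0 for no effect and ±100 for the full control effect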
In short: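 Read-out was the 460nm/530nm emission ratio (excitation 405nm) after CCF4 loading for 2.5 hours at room temperature. Cells carried an AP-1-driven beta-lactamase reporter, were stimulated with EC50 EGF plus compound for 5 hours, and AC50 values came from titrations.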

[2] = NFAT Signaling Pathway (AID 444); details: Jurkat NFAT-bla M1, carbachol, beta-lactamase ratio, 5 h; at 17.2 µM (top of the series) unless noted;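 also: carbachol stimulus at about its EC50 of 1 µM final; % is scaled to controls: 0 for no effect and ±100 for the full control effect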
In short: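 Read-out: CCF4 FRET ratio (460 nm/530 nm) after 1 h RT dye loading, used for %activity and AC50 from titration series. Cells: Jurkat NFAT-β-lactamase/M1 line, treated with compound plus 1 uM carbachol for 5 h, 37 °C.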

[3] = Stat Signaling Pathway (AID 446); details: ME-180 (cervical carcinoma) SIE beta-lactamase reporter, IL-6 stimulated, 5 h; at 17.2 µM (top of the series) unless noted;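 also: ME-180 cervical cancer cells given 40 pM IL-6 alongside compound; SIE-controlled beta-lactamase reporter measured as 460/530 nm FRET emission ratio; % is scaled to controls: 0 for no effect and ±100 for the full control effect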
In short: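 Emission at 460 and 530 nm (excitation 405 nm) reports SIE-controlled beta-lactamase in ME-180 cells. Cells received compound with 40 pM IL-6 for 5 hrs at 37 C; data scaled between 300 pM IL-6 and 125 nM JAK-inhibitor controls.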

[4] = molecular target: Glucocorticoid receptor (Homo sapiens) (UniProt P04150); assay: GR-GFP Redistribution (AID 450;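 active = compounds whose dose series gives a full or clear partial fitted curve of increased nuclear translocation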; also: potency is read from the fitted curve at half-maximal effect)
Chain of Glucocorticoid receptor (Homo sapiens) (P04150 whole entry, looked up): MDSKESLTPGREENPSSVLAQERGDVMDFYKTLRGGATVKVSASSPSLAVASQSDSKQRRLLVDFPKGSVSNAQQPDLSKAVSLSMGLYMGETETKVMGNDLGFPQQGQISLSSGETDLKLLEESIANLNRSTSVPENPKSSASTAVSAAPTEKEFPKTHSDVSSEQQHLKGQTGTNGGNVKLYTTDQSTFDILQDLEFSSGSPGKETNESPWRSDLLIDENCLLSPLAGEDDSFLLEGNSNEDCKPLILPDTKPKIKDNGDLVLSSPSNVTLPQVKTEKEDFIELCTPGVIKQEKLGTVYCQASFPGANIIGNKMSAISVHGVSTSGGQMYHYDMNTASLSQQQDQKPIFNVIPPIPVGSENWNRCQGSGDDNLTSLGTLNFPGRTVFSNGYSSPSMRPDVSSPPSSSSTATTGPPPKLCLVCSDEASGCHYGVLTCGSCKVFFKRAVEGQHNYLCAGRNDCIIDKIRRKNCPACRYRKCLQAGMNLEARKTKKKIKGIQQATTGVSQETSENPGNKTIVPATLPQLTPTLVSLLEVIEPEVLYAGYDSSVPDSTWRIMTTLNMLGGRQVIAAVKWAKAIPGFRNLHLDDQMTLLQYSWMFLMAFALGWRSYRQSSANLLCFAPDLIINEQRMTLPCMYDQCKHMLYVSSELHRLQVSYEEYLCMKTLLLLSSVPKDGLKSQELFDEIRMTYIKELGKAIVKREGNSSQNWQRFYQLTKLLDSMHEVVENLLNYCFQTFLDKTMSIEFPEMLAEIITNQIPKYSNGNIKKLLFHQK

CN(C)c1ccc(O)c2c1CC1CC3[C@@H](N(C)C)C(=O)C(C(N)=O)=C(O)[C@]3(O)C(=O)C1=C2O (some centres undefined)
inactive: activity change, negative = inhibition [1] 6.78% | activity change, negative = inhibition [2] 8.29% | activity, negative = inhibition [3] -13.5% | Potency [4] > 20.6 µM

CC(=O)Nc1cnc2ccccc2n1
inactive: activity change, negative = inhibition [1] 2.26% | activity change, negative = inhibition [2] -13.5% | activity, negative = inhibition [3] 7.01% | Potency [4] > 20.6 µM

Cc1c2c([n+]3n1CCC3)CC(C)(C)CC2=O
inactive: activity change, negative = inhibition [1] 8.99% | activity change, negative = inhibition [2] -9.27% | activity, negative = inhibition [3] 11.2% | Potency [4] > 20.6 µM

COc1cccc(OC)c1-c1nn2c(-c3ccccc3Cl)nnc2s1
inactive: activity change, negative = inhibition [1] -22.5% | activity change, negative = inhibition [2] -8.73% | activity, negative = inhibition [3] -3.22% | Potency [4] > 20.6 µM

CC1=C(c2ccc(Cl)cc2)[N+](=O)C(C)(C)N1[O-]
inactive: activity change, negative = inhibition [1] 8.72% | activity change, negative = inhibition [2] 13.4% | activity, negative = inhibition [3] -0.945% | Potency [4] > 20.6 µM

COC(=O)c1ccc(Cn2nnc3c(sc4nc(N5CCOCC5)c5c(c43)CCCC5)c2=O)o1
inactive: activity change, negative = inhibition [1] 0.759% | activity change, negative = inhibition [2] -21.1% | activity, negative = inhibition [3] -4.56% | Potency [4] > 20.6 µM

COc1ccc(C(=O)NCC(=O)n2nc(C)cc2C)cc1OC
inactive: activity change, negative = inhibition [1] 6.38% | activity change, negative = inhibition [2] -1.54% | activity, negative = inhibition [3] 16.4% | Potency [4] > 20.6 µM

COc1ccccc1N(O)C1CC(=O)N(c2ccc(Br)cc2)C1=O (centres undefined)
inactive: activity change, negative = inhibition [1] -7.13% | activity change, negative = inhibition [2] -6.72% | activity, negative = inhibition [3] -0.749% | Potency [4] > 20.6 µM

CCN(CC)S(=O)(=O)c1ccc2c(c1)c(C(=O)O)cn2C
inactive: activity change, negative = inhibition [1] -6.47% | activity change, negative = inhibition [2] -1.02% | activity, negative = inhibition [3] 1.11% | Potency [4] > 20.6 µM

CCOc1ccc2nc(SCC(=O)Nc3ncccn3)[nH]c2c1
inactive: activity change, negative = inhibition [1] -9.31% | activity change, negative = inhibition [2] 0.119% | activity, negative = inhibition [3] -2.35% | Potency [4] > 20.6 µM

COc1ccc(C2NC3=C(CCC3)C3(C#N)C(OC)(OC)N=C(N)C23C#N)cc1 (centres undefined)
inactive: activity change, negative = inhibition [1] -8.29% | activity change, negative = inhibition [2] 6.55% | activity, negative = inhibition [3] -5.86% | Potency [4] > 20.6 µM

COc1cc(C)nc(Oc2ccc(=O)n(C)n2)n1
inactive: activity change, negative = inhibition [1] 8.82% | activity change, negative = inhibition [2] -8.27% | activity, negative = inhibition [3] 1.84% | Potency [4] > 20.6 µM

O=C(CNC1=NCCC1)c1ccc2c(c1)OCCO2
inactive: activity change, negative = inhibition [1] 5.51% | activity change, negative = inhibition [2] -10.1% | activity, negative = inhibition [3] -3.23% | Potency [4] > 20.6 µM

Cn1c(OCc2cccnc2)nc2c1c(=O)n(Cc1ccc(Cl)cc1)c(=O)n2C
inactive: activity change, negative = inhibition [1] -16.3% | activity change, negative = inhibition [2] 22% | activity, negative = inhibition [3] -15.9% | Potency [4] > 20.6 µM

O=C(O)CN(c1ccccc1)C1SC(=O)NC1=O (centres undefined)
inactive: activity change, negative = inhibition [1] 3.92% | activity change, negative = inhibition [2] 20.4% | activity, negative = inhibition [3] 10.5% | Potency [4] > 20.6 µM

CCCCOc1ccccc1P(=O)(O)CP(=O)(c1ccccc1)c1ccccc1
inactive: activity change, negative = inhibition [1] -13.5% | activity change, negative = inhibition [2] -17% | activity, negative = inhibition [3] -14.9% | Potency [4] > 20.6 µM

Cc1ccc(N2CN=c3s/c(=C\c4cccnc4)c(=O)n3C2)cc1
inactive: activity change, negative = inhibition [1] -7.29% | activity change, negative = inhibition [2] -22.3% | activity, negative = inhibition [3] -5.47% | Potency [4] > 20.6 µM

COc1ccc(/C(O)=C2/C(=O)C(=O)N(c3ncccn3)C2c2ccc(OC)c(OC)c2)cc1 (centres undefined)
inactive: activity change, negative = inhibition [1] 10.2% | activity change, negative = inhibition [2] -0.912% | activity, negative = inhibition [3] -6.81% | Potency [4] > 20.6 µM

Cn1c(=O)[nH]c2cc(Cl)cnc21
inactive: activity change, negative = inhibition [1] 7.54% | activity change, negative = inhibition [2] 3.47% | activity, negative = inhibition [3] 5.04% | Potency [4] > 20.6 µM

O=C(C/C(=N/O)c1ccccc1O)C(F)F
inactive: activity change, negative = inhibition [1] 15.8% | activity change, negative = inhibition [2] 0.0588% | activity, negative = inhibition [3] 3.52% | Potency [4] > 20.6 µM

CC1(C(=O)CSc2nc3ccccc3s2)CCC(=O)O1 (centres undefined)
inactive: activity change, negative = inhibition [1] -6.34% | activity change, negative = inhibition [2] 1.72% | activity, negative = inhibition [3] 4.74% | Potency [4] > 20.6 µM

CC(=O)NCCCCCCNC(C)=O
inactive: activity change, negative = inhibition [1] 10.3% | activity change, negative = inhibition [2] -0.404% | activity, negative = inhibition [3] 2.41% | Potency [4] > 20.6 µM

COc1ccc(-c2nc3n(c2Br)CCC3)cc1
inactive: activity change, negative = inhibition [1] -3.45% | activity change, negative = inhibition [2] 1.51% | activity, negative = inhibition [3] 0.643% | Potency [4] > 20.6 µM

C=CCn1c(=S)[nH]c2ccccc2c1=O
inactive: activity change, negative = inhibition [1] -3% | activity change, negative = inhibition [2] 10.1% | activity, negative = inhibition [3] 4.87% | Potency [4] > 20.6 µM

COc1cccc(N2CCN(C(=O)c3ccc(=O)oc3)CC2C)c1 (centres undefined)
inactive: activity change, negative = inhibition [1] 26.8% | activity change, negative = inhibition [2] -28.2% | activity, negative = inhibition [3] -1.83% | Potency [4] > 20.6 µM

COCCNc1ncnc2c1cnn2-c1ccc(Cl)cc1
inactive: activity change, negative = inhibition [1] -9.71% | activity change, negative = inhibition [2] -10.4% | activity, negative = inhibition [3] 2.93% | Potency [4] > 20.6 µM
